An excerpt weighted towards active compounds, which were near 1.3% of everything screened.
CtBP-E1A blk: qHTS Assay for Inhibitors of the CtBP/E1A Interaction; actives 0.49% (n = 340,000); AlphaScreen GST-E1A/His-CtBP binding, 1536-well; stronger effect = lower value; AID 651724, 2012; activity change, % (test concentration not listed); CtBP / adenovirus E1A interaction (AlphaScreen)
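In 5 uL wells, 23 nL compound meets equimolar GST-E1A and His-CtBP (5X stock 125 nM each) for 2 h, 37 °C. Beads (5X, 50 ug/mL) then 1 h, 37 °C, dark.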
Six1-Eya2 inh: qHTS Assay for Inhibitors of the Six1/Eya2 Interaction | activity change, % (test concentration not listed) | actives 0.56% (n = 360,000) | Homeobox protein SIX1 (Homo sapiens) + Protein phosphatase EYA2 (Homo sapiens), … | AlphaScreen GST-Six1/His-Eya2 binding, biochemical; stronger effect = lower value | AID 651725, 2012
Target sequence (O00167 whole entry, looked up): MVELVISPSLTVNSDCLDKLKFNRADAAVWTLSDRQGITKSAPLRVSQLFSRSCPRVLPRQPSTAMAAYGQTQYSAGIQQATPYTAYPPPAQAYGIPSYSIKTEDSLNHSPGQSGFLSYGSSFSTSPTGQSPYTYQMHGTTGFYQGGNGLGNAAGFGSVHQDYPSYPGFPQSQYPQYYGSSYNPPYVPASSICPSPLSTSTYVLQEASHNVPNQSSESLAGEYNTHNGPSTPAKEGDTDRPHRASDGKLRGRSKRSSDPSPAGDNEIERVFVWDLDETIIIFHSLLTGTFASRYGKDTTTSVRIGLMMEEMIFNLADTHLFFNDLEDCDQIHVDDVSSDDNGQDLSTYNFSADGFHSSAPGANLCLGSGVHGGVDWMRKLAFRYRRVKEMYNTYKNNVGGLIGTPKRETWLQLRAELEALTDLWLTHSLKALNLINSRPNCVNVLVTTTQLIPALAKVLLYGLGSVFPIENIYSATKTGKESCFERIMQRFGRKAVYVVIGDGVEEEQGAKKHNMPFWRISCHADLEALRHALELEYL
Target sequence (Q15475 whole entry, looked up): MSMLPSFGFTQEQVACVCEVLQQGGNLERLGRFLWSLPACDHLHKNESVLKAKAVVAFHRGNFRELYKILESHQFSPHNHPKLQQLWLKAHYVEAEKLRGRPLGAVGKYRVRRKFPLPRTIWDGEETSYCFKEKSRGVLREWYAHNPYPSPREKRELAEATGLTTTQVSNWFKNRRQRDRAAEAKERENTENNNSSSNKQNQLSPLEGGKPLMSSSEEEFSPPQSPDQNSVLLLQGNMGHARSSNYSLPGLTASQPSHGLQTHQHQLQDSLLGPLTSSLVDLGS
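Compounds are tested against tagged Six1 and Eya2 proteins bridged by glutathione donor and nickel acceptor beads; after a one-hour incubation at 37 °C without light, AlphaScreen emission is recorded.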
CCT modulator: High-Throughput Screening for Modulators of Cytosolic Chaperonin Activity; actives 0.3% (n = 360,000); AID 651819, 2012; purified chaperonin ATPase assay, HTRF ADP detection, 30 min; activity change, % (concentration not given with the values), hits read low; in the data active = activity change below about -30%
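First, chaperonin was dispensed at 40 nM or 20 nM final depending on batch activity. Next, compounds were pinned at 76 uM and ATP added at 10 uM. After 30 min at 37 °C, ADP detection reagents ran 30 min at ambient temperature.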
Akt phos inh: HTS Assay for Inhibitors of Akt Phophorylation: Primary Screen. actives 0.32% (n = 360,000). activity change, % for hits at 50 µM. AID 651550, 2012. Neuro2A IGF-stimulated pAkt S473 HTRF, 20 min; stronger effect = lower value; in the data active = activity change below about -80%; inconclusive = mostly about -51% to -80%
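Single-point screen (50 µM final compound) in Neuro2A cells stimulated 20 min with 6 nM IGF at 37 deg C. After lysis, Ser473-phosphorylated Akt read by HTRF (ex 330 nm, em 615/665 nm) as the 665/615 ratio.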
Of the large screens only hits and unclear results are named; the others gave an inactive call. Rule as the data show it, unless noted: active = activity change below about -65%; inconclusive = mostly about -30% to -63%; inactive = weaker than that.

NC(=O)c1sc2nc3c(c(-c4ccco4)c2c1N)CCC3	Six1-Eya2 inh -71
Cc1c(O)ccc(C(=O)CN2CCN(c3ccc(F)cc3)CC2)c1O	none (no result: CtBP-E1A blk)
CCOC(=O)N1CCN(C(c2ccnc3ccccc23)c2nnnn2-c2ccc3c(c2)OCCO3)CC1 (stereo not given)	none
CCOC(=O)C1CCN(S(=O)(=O)c2cc(Cl)c(C)cc2OC)CC1	Akt phos inh -105%
Cn1c(=O)c2cc(S(=O)(=O)NCCC(=O)NCc3ccccc3Cl)ccc2n(C)c1=O	CtBP-E1A blk -81, Six1-Eya2 inh -69
Nc1[nH]c(N=NC(=O)c2ccccc2O)c2ccccc12	CtBP-E1A blk inconclusive, Six1-Eya2 inh -77.7
CCOc1ccc(NC(=S)NCc2ccc3[nH]c(C)cc3c2)cc1	Six1-Eya2 inh -68 (no result: CtBP-E1A blk)
COc1ccc(N2CCN(C(=O)C(Cc3ccccc3)NC(=O)c3ccccc3)CC2)cc1 (stereo not given)	none
Cc1ccc(S(=O)(=O)CCC(=O)OCn2nnc3ccccc3c2=O)cc1	none
COc1ccccc1/C=C/C=N/n1c(-c2cc(C)[nH]n2)n[nH]c1=S	none
COCCNC(=O)CN(c1ccc(OC)c(OC)c1)S(=O)(=O)c1ccc(C)cc1	Akt phos inh -128.9%
CC(C)CC(NC(=O)CC12CC3CC(CC(C3)C1)C2)C(=O)NC1=NCCS1 (stereo not given)	CCT modulator -98.2
CCOC(=O)c1cc2c(c(CCO)n1)[C@@H](CCO)N(S(=O)(=O)C(C)(C)C)C2	none
CCOC(=O)C1(C)CCCN(C(=O)c2ccc(C#N)cc2)C1 (stereo not given)	none
CCOC(=O)c1ccccc1NC(=O)Cc1ccc(S(=O)(=O)N2CCCC2)s1	none
CC(=O)Nc1ccc(S(=O)(=O)Nc2ccc(Cc3ccncc3)cc2)cc1	none
Cc1ccc(NCc2ccc(O)c3ncccc23)cc1C	CtBP-E1A blk -80, Six1-Eya2 inh -69
CC1=C2C(CCS2(=O)=O)CC2(C1)C(=O)OC(C)(C)OC2=O (stereo not given)	Akt phos inh -82%
Oc1c(Cl)cc(Cl)cc1CNn1cnnc1	none
Nc1c(Cl)ncnc1N/N=C/c1ccccn1	CtBP-E1A blk -86.3, Six1-Eya2 inh -87.0
COc1cc(NC(=O)CN2C(=O)COc3ccc(S(=O)(=O)N4CCCC4)cc32)cc(OC)c1	CtBP-E1A blk -77.4, Six1-Eya2 inh inconclusive
O=C(Nc1nncs1)C1c2ccccc2Oc2ccccc21	Akt phos inh -102%
Cc1cc(Nc2ccccc2C(=O)O)n(-c2ccc([N+](=O)[O-])cc2)n1	Six1-Eya2 inh -81.4 (no result: CtBP-E1A blk)
COc1cccc(CN2CCC2(C)C(=O)NCc2cccc(C(F)(F)F)c2)c1OC (stereo not given)	none
Cc1ccc(C=Nc2ccc(N(C)C)cc2)o1	CtBP-E1A blk -68, Six1-Eya2 inh inconclusive
Cc1ccc(S(=O)(=O)N2[C@H](CC(=O)OCc3ccccc3)OC[C@@H]2C(C)C)cc1	none (no result: CCT modulator)
NC(=O)C1CCN(C(=O)CCc2nc3sc4c(c3c(=O)[nH]2)CCCC4)CC1	none
Cc1c(CCC(=O)O)c(=O)oc2c(C)c3occ(-c4ccc(Br)cc4)c3cc12	CtBP-E1A blk -84.3, Six1-Eya2 inh -84.9
Cc1cc(NC(=O)c2cc([N+](=O)[O-])cc([N+](=O)[O-])c2)n(-c2ccccc2)n1	none
O=C1C(=Cc2cn(-c3ccccc3)nc2-c2ccc(OCc3ccccc3F)cc2)SC(=S)N1CCS(=O)(=O)O	Six1-Eya2 inh -70.0
O=C(CCC(=O)Nc1ccc(F)cc1)N/N=C/c1cc([N+](=O)[O-])ccc1O	CtBP-E1A blk -86, Six1-Eya2 inh inconclusive
Cc1ccccc1NC(=O)c1cc(=O)c2ccccc2o1	Akt phos inh -110%
Cc1ccc(-c2c3c(nc4sc(C(N)=O)c(N)c24)CCCC3)o1	CtBP-E1A blk inconclusive
COc1ccc(N2CC(C(=O)Nc3nnc(SCC(=O)NCC4CCCO4)s3)CC2=O)cc1 (stereo not given)	none
CC(=O)c1ccc(NC(=O)CSc2nnc(C3CC3)n2C2CC2)cc1	none
Cn1c(=O)c2c(SCC(=O)N3CCOCC3)nc(-c3ccccc3Cl)nc2n(C)c1=O	CCT modulator -30
Cc1[nH]c2ccccc2c1CCCO	none
Nc1c(Cl)ncnc1N/N=C/c1cccnc1	none
COc1ccc(Cc2c(O)nc(SCC(=O)c3ccc(OC)cc3)[nH]c2=O)cc1	Six1-Eya2 inh -86 (no result: CtBP-E1A blk)
Cc1ccsc1/C=N/NC(=O)c1cccnc1	none
Cc1cc(=O)n2nc(N3CCC(C(=O)NCc4cccc(Cl)c4)CC3)sc2n1	CtBP-E1A blk inconclusive
CN(C)c1ccc(N=Nc2ccccc2C(=O)OCC(=O)N(C)c2ccccc2)cc1	CtBP-E1A blk -66, Six1-Eya2 inh -67
Cc1ccc(C=Nc2ccccc2C(N)=O)o1	none
Cc1cccc(/C=N/N(CCO)C2=NS(=O)(=O)c3ccccc32)c1	CtBP-E1A blk -81, Six1-Eya2 inh inconclusive
N#Cc1ccccc1OCC(=O)NNC(=O)CCNC(=O)c1ccccc1	none
O=c1c(-c2c(O)cc(O)c3c(=O)cc(-c4ccc(O)cc4)oc23)c(-c2ccc(O)cc2)oc2cc(O)cc(O)c12	Six1-Eya2 inh -68
Cc1ccc(C(=O)Nc2sc3c(c2C#N)CCCCC3)cc1C	Akt phos inh -95%
COc1ccc(CNC(=O)CNC(=O)c2ccc(Br)o2)cc1OC	CCT modulator -107
COc1cccc(N2CCN(CC(=O)Nc3nc4c(s3)CC(C)CC4)CC2)c1 (stereo not given)	Akt phos inh -89.2%
CC(C)(C)c1ccc(/C=N/Nc2nncn2N)cc1	none
Cc1ccc([C@H]2C[C@H](n3cc(C4CC4)nn3)[C@@H](O)CN2CC2CCCCC2)cc1	none
CCCOc1ccc(F)cc1-c1cc(C(=O)NCc2ccccc2OC)[nH]n1	none
NS(=O)(=O)c1ccc(NC(=O)c2cccc3cc4ccccc4nc23)cc1	none
N#CC1=C(N)OC2=C(C(=O)CCC2)C1CCc1ccccc1 (stereo not given)	none
O=C1CC(c2ccc(F)cc2)Cc2nc(NCc3ccco3)ncc21 (stereo not given)	Akt phos inh -83.7%
O=C(Nc1ccc(Cl)c(Cl)c1)c1ccccc1	CCT modulator -50
CCc1nc2c(OCc3ccc(Cl)cc3Cl)cccn2c1N(C=O)Cc1ccc(OC)cc1	Six1-Eya2 inh inconclusive
CC(=O)Nc1ccc(S(=O)(=O)NCCC(=O)OC(C)C(=O)NC2(C#N)CCCCC2)cc1 (stereo not given)	none (no result: CtBP-E1A blk)
Oc1ccc(N=Nc2ccccc2-c2nn[nH]n2)c(O)c1	Six1-Eya2 inh -86 (no result: CtBP-E1A blk)

High-throughput results from PubChem BioAssay.
